Records with an inconclusive call do not appear. A call without a number means that no potency is given here. A number with no mark means an inactive call. The source made the active and inactive calls. The call rests on the fitted dose curve; in most records, active means well fitted curve in the direction sought with a large enough effect; inconclusive means small, poorly fitted or top-dose-only effect, or another doubt; inactive means no such curve, though single readings can be large; an effect the other way counts as inactive or inconclusive.
Experiments:
[1] = qHTS of pediatric cancer cell lines to identify multiple opportunities for drug repurposing: Primary screen for NB1643 cells (AID 1347099); further: nearly all actives have a fitted effect of over 50% in size
Method in brief: (§1)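 Cells plated at 500-1,000/well in growth medium, compounds added after 5 h. MIPE tested at 11 points (from 0.78 nM), NPC at 8 points (from 0.59 nM). CellTiter-Glo luminescence after 48 h; concentration-response curves from primary screen.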

[2] = qHTS of pediatric cancer cell lines to identify multiple opportunities for drug repurposing: Primary screen for LAN-5 cells (AID 1347100)
Method in brief: (§2)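 Cells (500-1,000/well) rested 5 h, then received compounds for 48 h; metabolically active cells were measured by CellTiter-Glo luminescence. Final concentrations spanned up to 46 µM (MIPE, 11-point) or 0.59 nM-46 µM (NPC, 8-point) in primary screens, 11-point in follow-ups.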

[3] = qHTS of pediatric cancer cell lines to identify multiple opportunities for drug repurposing: Primary screen for BT-12 cells (AID 1347101); further: nearly all actives have a fitted effect of over 25% in size
Method in brief: as §2

[4] = qHTS of pediatric cancer cell lines to identify multiple opportunities for drug repurposing: Primary screen for Rh18 cells (AID 1347102); further: nearly all actives have a fitted effect of over 65% in size
Method in brief: as §2

[5] = qHTS of pediatric cancer cell lines to identify multiple opportunities for drug repurposing: Primary screen for OHS-50 cells (AID 1347103); further: nearly all actives have a fitted effect of over 40% in size
Method in brief: as §2

[6] = qHTS of pediatric cancer cell lines to identify multiple opportunities for drug repurposing: Primary screen for RD cells (AID 1347104); further: nearly all actives have a fitted effect of over 55% in size
Method in brief: as §1

[7] = qHTS of pediatric cancer cell lines to identify multiple opportunities for drug repurposing: Primary screen for MG 63 (6-TG R) cells (AID 1347105); further: nearly all actives have a fitted effect of over 50% in size
Method in brief: as §1

[8] = qHTS of pediatric cancer cell lines to identify multiple opportunities for drug repurposing: Primary screen for control Hh wild type fibroblast cells (AID 1347106); further: nearly all actives have a fitted effect of over 55% in size;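 on activity change, negative = cytotoxic: series mostly up to about 46 µM; a drop in luminescence marks cytotoxicity and a rise apparent proliferation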
Method in brief: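 Viability after 48 h compound treatment at 37C, 500-1,000 cells/well, read as ATP luminescence with CellTiter-Glo. Primary screens used 11-point (MIPE, 0.78 nM-46 µM) or 8-point (NPC, 0.59 nM-46 µM) final concentrations; follow-up screens used 11-point dilutions.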

[9] = qHTS of pediatric cancer cell lines to identify multiple opportunities for drug repurposing: Primary screen for SK-N-SH cells (AID 1347098); further: nearly all actives have a fitted effect of over 65% in size;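 on activity change, negative = cytotoxic: DMSO served as neutral control and bortezomib at 2.3 µM as positive control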
Method in brief: as §2
Potency means the concentration at half of the fitted maximal effect.

With `CCCCc1cc2ccccc2c(OCCN(C)C)n1` the Potency [1] was “inactive”, the Potency [2] was “inactive” and the Potency [3] was “inactive”. The Potency [4] was “inactive”, the Potency [5] was 15.5 µM (active) and the Potency [6] was “inactive”. The Potency [7] was “inactive” and the Potency [8] was “inactive”.
For `NC(=O)n1c(O)c(C(=O)c2cccs2)c2cc(Cl)ccc21`, the Potency [4] was “inactive”, the Potency [7] was “inactive” and the Potency [8] was “inactive”.
In the case of `C#C[C@]1(OC(C)=O)CC[C@H]2[C@@H]3CCC4=C/C(=N/O)CC[C@@H]4[C@H]3CC[C@@]21CC`, the Potency [2] is reported as 23.7 µM (active), the Potency [3] is reported as “inactive” and the Potency [4] is reported as “inactive”. The Potency [6] was 29.9 µM (active), the Potency [7] was “inactive” and the Potency [8] was “inactive”.
In the case of `CCc1ccc(C(=O)C(C)CN2CCCCC2)cc1` (centres undefined), the Potency [1] is reported as “inactive”, the Potency [2] is reported as “inactive” and the Potency [3] is reported as “inactive”. For the same molecule, the Potency [4] was “inactive”, the Potency [5] was “inactive” and the Potency [6] was “inactive”. For the same molecule, the Potency [7] was “inactive” and the Potency [8] was “inactive”.
In the case of `O=C(Nc1ncc([N+](=O)[O-])s1)c1cccs1`, the Potency [1] is reported as 23.7 µM (active), the Potency [3] is reported as 12.3 µM (active) and the Potency [5] is reported as 30.9 µM (active). The Potency [8] was “inactive”.
In the case of `CCN(CC)CCOC(=O)C(Cc1cccc2ccccc12)CC1CCCO1` (centres undefined), the Potency [9] is reported as “inactive”, the Potency [1] is reported as “inactive” and the Potency [3] is reported as “inactive”. For the same molecule, the Potency [7] was “inactive” and the Potency [8] was “inactive”.
In the case of `C#C[C@]1(O)CC[C@H]2[C@@H]3CCC4=Cc5oncc5C[C@]4(C)[C@H]3CC[C@@]21C`, the Potency [9] is reported as “inactive”, the Potency [1] is reported as “inactive” and the Potency [5] is reported as 24.6 µM (active). The Potency [7] was “inactive” and the Potency [8] was “inactive”.
`N=C(N)N1CCc2ccccc2C1` gave an activity change, negative = cytotoxic [9] of -21.9% [at 6 µM], an activity change, negative = cytotoxic [1] of -5.24% [at 4.84 µM] and an activity change, negative = cytotoxic [3] of -5.09% [at 6.03 µM]. It also gave an activity change, negative = cytotoxic [4] of 1.68% [at 4.84 µM], an activity change, negative = cytotoxic [6] of -9.62% [at 4.84 µM] and an activity change, negative = cytotoxic [7] of -18.3% [at 4.84 µM]. It also gave an activity change, negative = cytotoxic [8] of -9.54% [at 4.84 µM].
In the case of `O=c1[nH]c(=O)n([C@H]2C[C@H](O)[C@@H](CO)O2)cc1F`, the Potency [9] is reported as “inactive”, the Potency [1] is reported as “inactive” and the Potency [4] is reported as “inactive”. For the same molecule, the Potency [5] was “inactive”, the Potency [7] was “inactive” and the Potency [8] was “inactive”.
With `CCCCCCCCCCCCOCCOCCOCCOCCOCCOCCOCCOCCOCCO` the Potency [9] was “inactive”, the Potency [1] was “inactive” and the Potency [3] was 6.92 µM (active). For the same molecule, the Potency [4] was “inactive”, the Potency [5] was 15.5 µM (active) and the Potency [8] was “inactive”.
In the case of `COc1ccc(C(=O)c2ccccc2O)c(O)c1`, the Potency [1] is reported as “inactive”, the Potency [2] is reported as “inactive” and the Potency [3] is reported as “inactive”. For the same molecule, the Potency [6] was “inactive”, the Potency [7] was “inactive” and the Potency [8] was “inactive”.
With `Cc1ccc2c(Br)cc(Br)c(O)c2n1` the Potency [1] was 15 µM (active), the Potency [2] was 11.9 µM (active) and the Potency [5] was 11 µM (active). The Potency [6] was 10.6 µM (active), the Potency [7] was 13.3 µM (active) and the Potency [8] was “inactive”.
With `CN(Cc1ccc(C(C)(C)C)cc1)Cc1cccc2ccccc12` the Potency [9] was “inactive”, the Potency [1] was “inactive” and the Potency [3] was “inactive”. For the same molecule, the Potency [6] was “inactive” and the Potency [8] was “inactive”.
In the case of `CCc1nn(CCCN2CCN(c3cccc(Cl)c3)CC2)c(=O)n1CCOc1ccccc1`, the Potency [1] is reported as “inactive”, the Potency [4] is reported as “inactive” and the Potency [5] is reported as 24.6 µM (active). The Potency [6] was “inactive”, the Potency [7] was “inactive” and the Potency [8] was “inactive”.
With `CCc1oc2ccccc2c1C(=O)c1cc(I)c(O)c(I)c1` the Potency [2] was “inactive”, the Potency [3] was “inactive” and the Potency [4] was “inactive”. The Potency [7] was “inactive” and the Potency [8] was “inactive”.
For `C[C@]12CCC(=O)C=C1C=C[C@@H]1[C@@H]2CC[C@@]2(C)[C@H]1CC[C@@]21CCC(=O)O1`, the Potency [9] was “inactive”, the Potency [4] was “inactive” and the Potency [5] was 15.5 µM (active). For the same molecule, the Potency [6] was “inactive”, the Potency [7] was “inactive” and the Potency [8] was “inactive”.
For `CCCCCCCCCCCCSCCOCCO`, the Potency [9] was “inactive”, the Potency [1] was “inactive” and the Potency [3] was “inactive”. The Potency [4] was “inactive”, the Potency [6] was “inactive” and the Potency [7] was “inactive”. For the same molecule, the Potency [8] was “inactive”.
In the case of `CCCCCN=C(N)N/N=C/c1c[nH]c2ccc(OC)cc12`, the Potency [9] is reported as 4.33 µM (active), the Potency [3] is reported as 13.8 µM (active) and the Potency [4] is reported as 9.44 µM (active). The Potency [5] was 11 µM (active) and the Potency [6] was 7.5 µM (active).
For `CN1CCN(C2=Nc3cc(F)ccc3Cc3ccccc32)CC1`, the Potency [2] was “inactive” and the Potency [8] was “inactive”.
In the case of `CC1(COc2ccc(CC3SC(=O)NC3=O)cc2)CCCCC1` (centres undefined), the Potency [1] is reported as “inactive”, the Potency [2] is reported as “inactive” and the Potency [4] is reported as “inactive”. For the same molecule, the Potency [5] was 5.5 µM (active), the Potency [6] was “inactive” and the Potency [7] was “inactive”. For the same molecule, the Potency [8] was “inactive”.
For `CCNC(=O)/C=C/c1cccc(Br)c1`, the Potency [9] was “inactive”, the Potency [1] was “inactive” and the Potency [3] was “inactive”. The Potency [6] was “inactive”, the Potency [7] was “inactive” and the Potency [8] was “inactive”.
In the case of `OC[C@H]1O[C@@H]2O[C@H]3[C@H](O)[C@@H](O)[C@@H](O[C@H]4[C@H](O)[C@@H](O)[C@@H](O[C@H]5[C@H](O)[C@@H](O)[C@@H](O[C@H]6[C@H](O)[C@@H](O)[C@@H](O[C@H]7[C@H](O)[C@@H](O)[C@@H](O[C@H]8[C@H](O)[C@@H](O)[C@@H](O[C@H]1[C@H](O)[C@H]2O)O[C@@H]8CO)O[C@@H]7CO)O[C@@H]6CO)O[C@@H]5CO)O[C@@H]4CO)O[C@@H]3CO`, the Potency [1] is reported as “inactive”, the Potency [3] is reported as “inactive” and the Potency [4] is reported as “inactive”. The Potency [5] was “inactive”, the Potency [6] was “inactive” and the Potency [7] was “inactive”. For the same molecule, the Potency [8] was “inactive”.
With `CC(C)=CCOc1ccc(/C=C/C(=O)c2ccc(OCC=C(C)C)cc2OCC(=O)O)cc1` the Potency [1] was 23.7 µM (active), the Potency [4] was “inactive” and the Potency [7] was 33.5 µM (active). The Potency [8] was “inactive”.
For `CCOC(=O)c1ccc(N)cc1`, the Potency [1] was “inactive”, the Potency [2] was “inactive” and the Potency [3] was “inactive”. The Potency [4] was “inactive”, the Potency [7] was “inactive” and the Potency [8] was “inactive”.
In the case of `CN1CCN(CCC(=O)N2c3ccccc3Sc3ccc(C(F)(F)F)cc32)CC1`, the Potency [9] is reported as 9.7 µM (active), the Potency [2] is reported as 26.6 µM (active) and the Potency [5] is reported as 17.4 µM (active). The Potency [6] was 23.7 µM (active).
In the case of `O=C(Nc1ccccc1)OCC(CN1CCCCC1)OC(=O)Nc1ccccc1` (centres undefined), the Potency [1] is reported as “inactive”, the Potency [6] is reported as 29.9 µM (active) and the Potency [8] is reported as “inactive”.
With `CCc1oc2ccccc2c1C(=O)c1cc(Br)c(O)c(Br)c1` the Potency [9] was 19.4 µM (active), the Potency [3] was “inactive” and the Potency [4] was “inactive”. For the same molecule, the Potency [8] was “inactive”.
For `COc1ccc(C(Cl)=C(c2ccc(OC)cc2)c2ccc(OC)cc2)cc1`, the Potency [9] was “inactive”, the Potency [1] was “inactive” and the Potency [4] was “inactive”. The Potency [6] was “inactive”, the Potency [7] was “inactive” and the Potency [8] was “inactive”.
In the case of `CCN(CC)CCNc1ccc(CO)c2sc3ccccc3c(=O)c12`, the Potency [9] is reported as 17.2 µM (active), the Potency [1] is reported as 16.8 µM (active) and the Potency [3] is reported as 13.8 µM (active). For the same molecule, the Potency [5] was 24.6 µM (active), the Potency [6] was 23.7 µM (active) and the Potency [7] was “inactive”. For the same molecule, the Potency [8] was 18.8 µM (active).
With `O=C1OC2(c3ccccc31)c1cc(Br)c(O)c(Br)c1Oc1c2cc(Br)c(O)c1Br` the Potency [1] was “inactive”, the Potency [3] was “inactive” and the Potency [4] was “inactive”. For the same molecule, the Potency [5] was “inactive”, the Potency [6] was “inactive” and the Potency [7] was “inactive”. For the same molecule, the Potency [8] was “inactive”.
In the case of `C[C@H]1O[C@@H](O[C@H]2CC[C@@]3(C)[C@H](CC[C@@H]4[C@@H]3C[C@@H](O)[C@]3(C)[C@@H](C5=CC(=O)OC5)CC[C@]43O)C2)C[C@H](O)[C@@H]1O[C@H]1C[C@H](O)[C@H](O[C@H]2C[C@H](O)[C@H](O[C@@H]3O[C@H](CO)[C@@H](O)[C@H](O)[C@H]3O)[C@@H](C)O2)[C@@H](C)O1`, the Potency [9] is reported as 0.386 µM (active), the Potency [1] is reported as 0.668 µM (active) and the Potency [3] is reported as 0.309 µM (active). The Potency [5] was 0.219 µM (active), the Potency [6] was 0.15 µM (active) and the Potency [8] was 0.075 µM (active).
In the case of `Nc1nc(Cl)nc2c1ncn2[C@@H]1O[C@H](CO)[C@@H](O)[C@@H]1F`, the Potency [2] is reported as 0.335 µM (active), the Potency [4] is reported as “inactive” and the Potency [5] is reported as 0.195 µM (active). The Potency [6] was “inactive”, the Potency [7] was 0.841 µM (active) and the Potency [8] was “inactive”.
